According to PubChem BioAssay (NCI):
Compounds without any hit were thinned out: in the full panel of roughly 79,000, 15% have a hit. Calls of active or inactive are those of the source. Cut-off read from the data, not from the text of the source: active = growth inhibition above about 70%; inactive = the rest.

Columns and labels:
[1] = NCI Yeast Anticancer Drug Screen. Data for the rad52 strain (AID 147);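 note: 0% = growth of vehicle-treated control cultures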; conditions: S. cerevisiae rad52 mutant growth inhibition, active compounds read high
Procedure, shortened: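 Vehicle-treated cultures served as the reference for growth inhibition of compound-exposed yeast bearing a DNA repair mutation.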

[2] = NCI Yeast Anticancer Drug Screen. Data for the wt1 strain (AID 149);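 note: 0% = growth of vehicle-treated wt1 cultures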; conditions: S. cerevisiae wt1 strain (SPY 50644) growth inhibition, active compounds read high
Procedure, shortened: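 Growth inhibition read against vehicle controls after compound exposure of the wt1 yeast strain.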

[3] = NCI Yeast Anticancer Drug Screen. Data for the rad50EPP+ strain (AID 151);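 note: 0% = growth of vehicle-treated control cultures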; conditions: S. cerevisiae rad50 mutant strain, active compounds read high
Procedure, shortened: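 In this screen, rad50EPP+ yeast were exposed to compounds. Growth inhibition was scored against vehicle-treated controls.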

[4] = NCI Yeast Anticancer Drug Screen. Data for the mgt1 strain (AID 153); conditions: S. cerevisiae mgt1 mutant growth inhibition, active compounds read high
Procedure, shortened: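 mgt1 strain exposed; growth vs vehicle control recorded as inhibition.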

[5] = NCI Yeast Anticancer Drug Screen. Data for the rad50 strain (AID 155);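 note: 0% = growth of vehicle-only cultures of the same strain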; conditions: S. cerevisiae rad50 strain growth inhibition, active compounds read high
Procedure, shortened: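 Readout: growth inhibition relative to vehicle-treated cultures. Compound exposure was carried out in a genetically defined yeast strain deficient in DNA damage repair.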

[6] = NCI Yeast Anticancer Drug Screen. Data for the mec2-1 strain (AID 157); conditions: S. cerevisiae mec2-1 strain, active compounds read high
Procedure, shortened: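 Vehicle-treated cultures served as reference for growth inhibition of compound-exposed mec2-1 yeast.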

[7] = NCI Yeast Anticancer Drug Screen. Data for the rad14 strain (AID 159);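 note: 0% = growth of vehicle-treated control cultures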; conditions: S. cerevisiae rad14 strain growth inhibition, active compounds read high
Procedure, shortened: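 Growth inhibition vs vehicle controls; genetically altered yeast strain (DNA damage repair defect) treated with test compounds.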

[8] = NCI Yeast Anticancer Drug Screen. Data for the sgs1 mgt1 strain (AID 161);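 note: 0% = growth of cultures given vehicle only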; conditions: S. cerevisiae sgs1 mgt1 strain, active compounds read high
Procedure, shortened: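 Inhibition of yeast growth, normalised to vehicle-treated controls, is reported for a strain bearing genetic alterations in DNA damage repair.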

[9] = NCI Yeast Anticancer Drug Screen. Data for the CLN2oe strain (AID 163);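 note: 0% = growth of vehicle-only control cultures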; conditions: S. cerevisiae CLN2oe strain, active compounds read high
Procedure, shortened: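 Inhibition relative to vehicle-treated yeast is reported. Cells: strain with genetic alteration in cell-cycle control, grown with compound.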

[10] = NCI Yeast Anticancer Drug Screen. Data for the cln2 rad14 strain (AID 165);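 note: 0% = growth equal to vehicle treated cultures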; conditions: S. cerevisiae cln2 rad14 strain, active compounds read high
Procedure, shortened: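 Each compound was tested on cln2 rad14 yeast. Inhibition of growth was calculated against vehicle-exposed controls.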

[11] = NCI Yeast Anticancer Drug Screen. Data for the bub3 strain (AID 167); conditions: S. cerevisiae bub3 mutant strain, active compounds read high
Procedure, shortened: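 Readout: yeast growth inhibition, expressed relative to vehicle-only wells. The test organism is a mutant strain from a panel with lesions in DNA repair or checkpoint genes.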

[12] = NCI Yeast Anticancer Drug Screen. Data for the wt2 strain (AID 169);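 note: 0% = growth of vehicle-treated yeast cultures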; conditions: S. cerevisiae wt2 strain growth inhibition, active compounds read high
Procedure, shortened: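 Inhibition of yeast growth was determined after compound treatment, normalised to controls receiving only vehicle.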

[13] = NCI Yeast Anticancer Drug Screen. Data for the mlh1 strain (AID 171);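 note: 0% = growth of vehicle-treated control cultures of the same strain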; conditions: S. cerevisiae mlh1 strain growth inhibition, active compounds read high
Procedure, shortened: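 Vehicle-normalised growth inhibition of a repair- or checkpoint-altered yeast strain following compound treatment.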

[14] = NCI Yeast Anticancer Drug Screen. Data for the sgs1 strain (AID 173);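 note: 0% = growth of vehicle-only control cultures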; conditions: S. cerevisiae sgs1 mutant, active compounds read high
Procedure, shortened: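 Screen format: yeast with repair or checkpoint alterations, compound exposure, growth read relative to vehicle.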

[15] = NCI Yeast Anticancer Drug Screen. Data for the mlh1 rad18 strain (AID 175); conditions: S. cerevisiae mlh1 rad18 strain growth inhibition, active compounds read high
Procedure, shortened: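 Vehicle-treated cultures served as the reference for growth inhibition in a yeast strain carrying DNA damage repair alterations exposed to each compound.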

[16] = NCI Yeast Anticancer Drug Screen. Data for the rad18 strain (AID 177); conditions: S. cerevisiae rad18 mutant growth inhibition, active compounds read high
Procedure, shortened: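 Test articles were incubated with altered yeast defective in DNA damage repair. Results are given as inhibition of growth versus vehicle.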

[17] = at 5.0 µM (retest, dose inferred, filed as 0.5)
[18] = at 50.0 µM (retest, dose inferred, filed as 5.0)

Measured: growth inhibition

O=C1c2ccccc2-c2cc3ccccc3c(=O)n21
inactive: [1]; at 1.2 µM 32% | [1]; at 3.7 µM 64% | [2]; at 1.2 µM -21% | [2]; at 3.7 µM 0% | [2]; at 11.0 µM 31% | [2]; at 33.0 µM 58% | [2]; at 100.0 µM 51% | [3]; at 1.2 µM 41% | [4]; at 1.2 µM 12% | [4]; at 3.7 µM 2% | [4]; at 11.0 µM 37% | [5]; at 1.2 µM 32% | [5]; at 3.7 µM 64% | [5]; [17] 1% | [6]; at 1.2 µM 13% | [6]; at 3.7 µM 19% | [6]; [17] -14% | [6]; at 11.0 µM 48% | [6]; [18] 41% | [7]; at 1.2 µM 11% | [7]; at 3.7 µM 20% | [7]; at 11.0 µM 42% | [7]; at 33.0 µM 66% | [7]; at 100.0 µM 69% | [8]; [17] 9% | [8]; [18] 46% | [9]; at 1.2 µM 1% | [9]; at 3.7 µM 4% | [9]; at 11.0 µM 23% | [9]; at 33.0 µM 51% | [9]; at 100.0 µM 68% | [10]; [17] 22% | [10]; [18] 15% | [10]; at 50.0 µM 14.3% | [11]; at 1.2 µM 3% | [11]; at 3.7 µM 2% | [11]; [17] -2% | [11]; at 11.0 µM 10% | [11]; at 33.0 µM 68% | [11]; [18] 56% | [12]; at 1.2 µM 4% | [12]; at 3.7 µM 9% | [12]; at 11.0 µM 31% | [13]; at 1.2 µM 4% | [13]; at 3.7 µM 19% | [13]; at 11.0 µM 66% | [13]; at 100.0 µM 63% | [14]; at 1.2 µM 22% | [14]; at 3.7 µM 14% | [14]; at 11.0 µM 47% | [15]; [17] -13% | [15]; [18] 63%
active: [1]; at 11.0 µM 91% | [1]; at 33.0 µM 93% | [1]; at 100.0 µM 87% | [3]; at 3.7 µM 76% | [3]; at 11.0 µM 90% | [3]; at 33.0 µM 92% | [3]; at 100.0 µM 80% | [4]; at 33.0 µM 71% | [4]; at 100.0 µM 76% | [5]; at 11.0 µM 88% | [5]; at 33.0 µM 89% | [5]; [18] 92% | [5]; at 50.0 µM 91.7% | [5]; at 100.0 µM 84% | [6]; at 33.0 µM 70% | [6]; at 50.0 µM 85.3% | [6]; at 100.0 µM 77% | [8]; at 50.0 µM 81% | [11]; at 50.0 µM 84.5% | [11]; at 100.0 µM 72% | [12]; at 33.0 µM 73% | [12]; at 100.0 µM 73% | [13]; at 33.0 µM 74% | [14]; at 33.0 µM 76% | [14]; at 100.0 µM 77% | [15]; at 50.0 µM 81%

O=C(Nc1cccs1)c1ccccc1
inactive: [1]; at 1.2 µM -5% | [1]; at 3.7 µM -3% | [1]; at 11.0 µM -5% | [1]; at 33.0 µM 3% | [1]; at 100.0 µM 67% | [2]; at 1.2 µM -5% | [2]; at 3.7 µM -6% | [2]; at 11.0 µM -8% | [2]; at 33.0 µM -6% | [2]; at 100.0 µM 48% | [3]; at 1.2 µM -1% | [3]; at 3.7 µM 7% | [3]; at 11.0 µM 10% | [3]; at 33.0 µM 18% | [3]; at 100.0 µM 38% | [4]; at 1.2 µM -1% | [4]; at 3.7 µM -4% | [4]; at 11.0 µM -4% | [4]; at 33.0 µM 5% | [5]; at 1.2 µM -4% | [5]; at 3.7 µM -8% | [5]; [17] -155% | [5]; at 11.0 µM 10% | [5]; at 33.0 µM 42% | [6]; at 1.2 µM -1% | [6]; at 3.7 µM -1% | [6]; [17] -52% | [6]; at 11.0 µM -4% | [6]; at 33.0 µM 3% | [6]; [18] -42% | [6]; at 50.0 µM 30.1% | [6]; at 100.0 µM 51% | [7]; at 1.2 µM 0% | [7]; at 3.7 µM -3% | [7]; at 11.0 µM 0% | [7]; at 33.0 µM 23% | [8]; [17] -67% | [8]; [18] 66% | [8]; at 50.0 µM 65.8% | [9]; at 1.2 µM 0% | [9]; at 3.7 µM -1% | [9]; at 11.0 µM -1% | [9]; at 33.0 µM -1% | [9]; at 100.0 µM 53% | [10]; [17] -65% | [10]; [18] -62% | [10]; at 50.0 µM -0.2% | [11]; at 1.2 µM -12% | [11]; at 3.7 µM -9% | [11]; [17] -68% | [11]; at 11.0 µM -3% | [11]; at 33.0 µM -7% | [11]; [18] 8% | [11]; at 50.0 µM 13.8% | [11]; at 100.0 µM 64% | [12]; at 1.2 µM -1% | [12]; at 3.7 µM -1% | [12]; at 11.0 µM -2% | [12]; at 33.0 µM -2% | [12]; at 100.0 µM 67% | [13]; at 1.2 µM 6% | [13]; at 3.7 µM -5% | [13]; at 11.0 µM -5% | [13]; at 33.0 µM 2% | [14]; at 1.2 µM 0% | [14]; at 3.7 µM -1% | [14]; at 11.0 µM -1% | [14]; at 33.0 µM 3% | [15]; [17] -125% | [16]; at 1.2 µM -6% | [16]; at 3.7 µM -2% | [16]; at 11.0 µM 1% | [16]; at 33.0 µM 4%
active: [4]; at 100.0 µM 88% | [5]; [18] 82% | [5]; at 50.0 µM 94.8% | [5]; at 100.0 µM 92% | [7]; at 100.0 µM 80% | [13]; at 100.0 µM 86% | [14]; at 100.0 µM 86% | [15]; [18] 80% | [15]; at 50.0 µM 94.6% | [16]; at 100.0 µM 94%
